This passage reports inhibition results from PubChem BioAssay AID778 (Sanford-Burnham Center for Chemical Genomics, 2007).

In all, about 96,000 compounds went through this assay and about 20,000 (21%) were called active.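 How the source made its calls: active means CYP2C19 inhibition above a set limit at 5 µM in the primary screen (cut at about 50% in these data); inactive means the rest.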 Only a sample is shown.

As usually defined, the inhibition is the change of the read-out against control, counted positive when it falls.

In the assay the target is Cytochrome P450 2C19 (Homo sapiens) (UniProt P33261). The assay is described as follows: blockers of cytochrome P450 2C19 activity – biochemical, luminescence, ADME assay, primary screen (AID 778).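 Further: plate controls were negative control wells for no effect and 2.5 mM tranylcypromine positive control for full effect.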 Conditions: CYP2C19 Supersomes, luciferin-H EGE luminescence, 30 min; at 5 µM; hits give high values.
Cytochrome P450 2C19 (Homo sapiens), sequence (P33261 whole entry, looked up): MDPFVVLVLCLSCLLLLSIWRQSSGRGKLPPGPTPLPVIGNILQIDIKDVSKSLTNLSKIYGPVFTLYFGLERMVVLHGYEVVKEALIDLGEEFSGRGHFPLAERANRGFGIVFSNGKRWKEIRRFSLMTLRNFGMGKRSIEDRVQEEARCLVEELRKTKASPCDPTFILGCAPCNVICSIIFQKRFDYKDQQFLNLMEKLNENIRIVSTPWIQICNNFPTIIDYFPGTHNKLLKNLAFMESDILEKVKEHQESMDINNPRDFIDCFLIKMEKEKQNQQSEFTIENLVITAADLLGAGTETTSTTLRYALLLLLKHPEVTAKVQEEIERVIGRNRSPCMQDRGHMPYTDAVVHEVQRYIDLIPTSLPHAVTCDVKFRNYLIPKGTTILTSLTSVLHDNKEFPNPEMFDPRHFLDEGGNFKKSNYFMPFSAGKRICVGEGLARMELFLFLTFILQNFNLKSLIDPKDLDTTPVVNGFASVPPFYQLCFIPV
`CCCCn1c(=S)[nH]c2cc(S(=O)(=O)N3CCCCC3)ccc21`: the inhibition is 25.4% (inactive).
Then `Cc1cc(NC(=O)CS(=O)(=O)c2cn(C)c3ccccc23)no1`, with 27.3% (inactive).
Turning to `Cc1c(Br)c([N+](=O)[O-])nn1C(C)C(=O)Nc1nccs1` (configuration not stated), the inhibition was 37.1% (inactive).
Then `OC(CN1C2=NCCCN2c2ccccc21)c1ccc(Br)cc1` (configuration not stated), with 11.9% (inactive); and `COc1ccc(C(=O)Nc2c(N)nc(SCC(=O)N3CCC(C)CC3)[nH]c2=O)cc1OC`, with -6.9% (inactive); and `COc1cccc(NC(=O)C2CCCN2C(=O)OCc2ccccc2)c1` (configuration not stated), with 33.1% (inactive).
Then `O=C(NCc1ccco1)c1ccc(CS(=O)(=O)Cc2ccc(F)cc2)o1`, with 42.4% (inactive); and `Clc1ccc(COn2c(-c3ccc(Cl)cc3Cl)nc3ncccc32)cc1`, with 96.6% (active).
Then `CC(Sc1nncs1)C(=O)NCc1ccc2c(c1)OCO2` (configuration not stated), with 75.7% (active); and `Cc1nnc(NC(=O)Nc2ccc(Cl)c(Cl)c2)s1`, with -9.1% (inactive).
On to `CC(=O)c1cnn(-c2cc(Oc3ccc(F)cc3)ncn2)c1C`, for which the inhibition was 46.1% (inactive).
The value for `CCN(c1ccccc1)S(=O)(=O)c1ccc(N)cc1` was 12.9% (inactive); that for `CCOc1ccc(C(=O)N(Cc2ccc(N(C)C)cc2)C2CCS(=O)(=O)C2)cc1` (configuration not stated) was 58.6% (active); that for `CC1CCN(C(NC(=O)c2ccco2)C(=O)c2ccccc2)CC1` (configuration not stated) was 35.9% (inactive).
With `CCC(=O)Nc1cccc(NC(=O)c2cccnc2)c1`, the inhibition is 6.1% (inactive).
Then `Cc1[nH]c2ccccc2c1C(=O)COC(=O)C(C)C`, with 25.9% (inactive); and `COC(=O)C1C(=O)CC(C)(O)C(C(=O)OC)C1c1ccc2c(c1)OCO2` (configuration not stated), with 29.1% (inactive).
Regarding `CCC1CCCCN1C(=O)Nc1cccc(NC(=O)N2CCCCC2CC)c1` (configuration not stated), the inhibition is -10.7% (inactive).
Consider `CSc1nc2ccccc2cc1/C=C(\C#N)c1ccc(Cl)cc1Cl`, for which the inhibition is 12.7% (inactive).
As to `CCOc1ccc(N=Cc2c(O)n(-c3cccc(C)n3)c(=O)c3ccccc23)cc1`, the inhibition is 23.6% (inactive).
The value for `CCCCNC(=O)CSc1nc2ccc(NC(=O)CSc3nnc(COc4ccccc4C)n3C)cc2s1` was 19.1% (inactive); that for `COc1ccc(C2C(C#N)=C(N)Oc3cc(N)ccc32)cc1OC` (configuration not stated) was 74.9% (active); that for `COc1ccc(OC)c2c(N)c(C#N)c(C(F)(F)C(F)(F)F)nc12` was -11.1% (inactive).
The value for `C=CCNC(=O)c1ccc(C)c(Br)c1` was 19.1% (inactive).
In the case of `CC(=O)Oc1cc2c(C(=O)NCCN3CCOCC3)c(C)oc2c2ccccc12`, the inhibition is 34.2% (inactive).
The value for `COc1ccc(N2CCN(C(c3cc4ccc(C)cc4[nH]c3=O)c3nnnn3C3CCCC3)CC2)cc1` (configuration not stated) was 54.4% (active); that for `Cc1cc(Cl)c(S(=O)(=O)Nc2ccc3c(c2)OCCO3)cc1OCC(N)=O` was 15.3% (inactive).
Take `N#Cc1cc([N+](=O)[O-])ccc1Oc1cccc(/C=N/NC(=O)c2ccc(Cl)cc2)c1`: the inhibition was 41.8% (inactive).
Then `COC(=O)c1ccc(OCC(=O)NC(C)(C)C)cc1`, with 67.1% (active).
The value for `CCOc1ccccc1C1CC(c2ccccc2)Nc2nc(N)nn21` (configuration not stated) was 44.9% (inactive); that for `Fc1c(F)c(C(F)(F)F)c(F)c(F)c1N1CCN(c2ccc3nnc(C(F)(F)F)n3n2)CC1` was 0.5% (inactive).
Then `Cc1ccnc(N2C(=O)c3ccccc3C2Nc2ccc3c(c2)OCCO3)c1` (configuration not stated), with 93.2% (active); and `C#CCNc1nc(C(C)C)nc2c1nnn2Cc1ccccc1F`, with 37.3% (inactive).
For the compound `COc1ccc(OC)c(S(=O)(=O)Nc2ccccc2F)c1`, the inhibition is 85.9% (active).
For `CCCC(=O)N1c2ccccc2NC2=C(C(=O)CCC2)C1c1ccc(F)cc1` (configuration not stated), the inhibition was 48.1% (inactive).
Turning to `COc1ccc(-c2noc(CN(C)S(=O)(=O)c3ccc(C)cc3)n2)cc1`, the inhibition was 40.2% (inactive).
The value for `Cc1cccc(C(=O)Nc2ccc(C(=O)/C=C/c3cccs3)cc2)c1` was -1.9% (inactive).
Then `Cc1ccc(C)c(NS(=O)(=O)c2cc(Br)cnc2N)c1`, with 61.5% (active); and `O=c1c(-c2ccccc2)coc2c(CN3CCOCC3)c(O)ccc12`, with 10.1% (inactive).
On to `O=C(Nc1ccc(Cl)cn1)Nc1cccs1`, for which the inhibition is 31.4% (inactive).
Take `Cc1ccc(C)c(S(=O)(=O)n2cnc3ccccc32)c1`: the inhibition was -11.2% (inactive).
With `Cc1[nH][nH]c(=O)c1N=Nc1ccccc1`, the inhibition was 13.3% (inactive).
Then `Cc1ccc(-c2noc(CSc3nnc(-c4ccncc4)n3-c3ccc(F)cc3)n2)cc1`, with 58.3% (active); and `Cc1nn(C(=O)c2ccoc2C)c(N)c1-c1ccccc1`, with 29.7% (inactive).
Consider `CCCC(=O)C1=C(N(C)c2ccccc2)CC(C)(C)C(C(=O)OC)C1=O` (configuration not stated), for which the inhibition was 14.5% (inactive).
Regarding `CCOC(=O)N1CCN(C(=O)c2nn(-c3ccc(C)cc3)c(=O)c3c2c2ccccc2n3C)CC1`, the inhibition is -2.9% (inactive).
Regarding `COc1ccc(NC(=O)c2c(SC)nsc2SC)cc1`, the inhibition was 7.1% (inactive).
Regarding `O=C1c2oc3ccc(Br)cc3c(=O)c2C(c2cccc(F)c2)N1CCO` (configuration not stated), the inhibition is 40.4% (inactive).
The value for `CCOC(=O)c1cc2n(c1N)-c1ccccc1C2=O` was 26.7% (inactive); that for `COc1ccc(-c2noc(CSc3ccc(C)cc3)n2)cc1` was 78.6% (active).
Then `O=S(=O)(/C=C/c1ccccc1)NCCc1ccccn1`, with 53.8% (active); and `Cc1cc(N)n2nc(-c3ccc(C(C)(C)C)cc3)cc2n1`, with 26.1% (inactive); and `CCC(=O)Nc1ccc(C(=O)Nc2cc(C)on2)cc1`, with 14.7% (inactive).
Then `O=C(c1cccs1)N1CCC(c2nc3ccccc3s2)CC1`, with 35.6% (inactive).
On to `CC1CCCN(C(=O)Cn2c(=O)oc3ccccc32)C1` (configuration not stated), for which the inhibition is 26.2% (inactive).
For the compound `COC(=O)c1ccc(NC(=O)C(C)N2C(=O)c3ccccc3C2=O)cc1` (configuration not stated), the inhibition is 11.8% (inactive).
The value for `Cc1cccc(C)c1NC(=O)N1CC=C(n2c(=O)[nH]c3ccccc32)CC1` was -0.4% (inactive); that for `CC(C)(C)NC(=O)C(c1ccncc1)N(C(=O)CNC(=O)c1ccco1)c1ccc2c(c1)OCO2` (configuration not stated) was 25.7% (inactive); that for `CCOC(=O)Cc1csc(NC(NC(=O)OCC)(C(F)(F)F)C(F)(F)F)n1` was 13.5% (inactive).
The value for `CCc1ccc(CNC(=O)C2CC(=O)N(CCc3ccc(C)cc3)C2)cc1` (configuration not stated) was 54.2% (active); that for `CN(CC(=O)Nc1cccc2c1CCCC2)S(=O)(=O)c1ccc(Cl)cc1` was -15.4% (inactive).
`COc1ccc2oc(C)c(NC(C)=O)c2c1`: the inhibition is 13.5% (inactive).
The value for `COC(=O)C(NC(=O)c1ccc(OC)cc1)(Nc1ncc(S(=O)(=O)c2ccc([N+](=O)[O-])cc2)s1)C(F)(F)F` (configuration not stated) was 33.8% (inactive); that for `COC(=O)c1c(CCl)noc1C(=O)NC(C)C` was 10.5% (inactive).
The value for `COc1cccc(N(CC(=O)NCCSc2ccccn2)S(C)(=O)=O)c1` was 53.8% (active); that for `CCOC(=O)c1sc2nc(SC)nc(-c3ccccc3)c2c1N` was 6.9% (inactive); that for `CC(C)(C)c1cc(=O)n2c(nc3ccccc32)[nH]1` was 12.3% (inactive).
The value for `Cc1cccc(N2C(=O)SC(N(CC(=O)O)c3cccc(C)c3)C2=O)c1` (configuration not stated) was 1.5% (inactive).
For `CCCc1cc(=O)oc2c(C)c(O)c(CN3CCCCC3)cc12`, the inhibition was 44.5% (inactive).
The value for `CC(C)CC[n+]1ccn(C2=C([O-])c3ccccc3C(=O)/C2=N\S(=O)(=O)c2ccccc2)c1` was 7.8% (inactive); that for `O=C(Cn1cnc2c(nnn2-c2ccccc2)c1=O)N1CCC(Cc2ccccc2)CC1` was 43.2% (inactive).
Then `CC(C)(C)NC(=O)NC(=O)COC(=O)Cn1c(C(F)(F)F)nc2ccccc21`, with 54.6% (active).
As to `CC(OC(=O)CN1C(=O)C2CCCCC2C1=O)C(=O)Nc1ncc(Cl)cc1Cl` (configuration not stated), the inhibition was 7.4% (inactive).
The value for `CS(=O)(=O)N(CC(=O)Nc1ccc(F)cc1F)c1cccc([N+](=O)[O-])c1` was 60.9% (active); that for `COc1cccc(N(CC(=O)Nc2cccc(F)c2)S(C)(=O)=O)c1` was 48.9% (inactive).
The value for `Cc1ccc(N(CC(=O)Nc2cccc(N(C)S(C)(=O)=O)c2)S(C)(=O)=O)cc1` was 3% (inactive); that for `CCOC(=O)N1CCN(S(=O)(=O)c2ccc(C(=O)Nc3ccc(F)cc3F)cc2)CC1` was 5.6% (inactive); that for `CCN(CC)S(=O)(=O)c1ccc(NC(=O)CN(c2cccc(F)c2)S(C)(=O)=O)cc1` was 77.2% (active).
The value for `COC(=O)CN(c1cccc(C(C)=O)c1)S(C)(=O)=O` was 3.1% (inactive); that for `COc1ccc(C(C#N)Nc2ccccc2C)cc1` (configuration not stated) was 52.2% (active); that for `COc1ccc(C(C#N)N2N=C(C)CC2(C)C)cc1` (configuration not stated) was -6.5% (inactive).
For the compound `COc1ccc(C(C#N)Nc2ccc(C)cc2)cc1` (configuration not stated), the inhibition was -1.7% (inactive).
The value for `CCOC(=O)c1c(C)n(C)c2ccc(OC)c(NC(=O)CN3CCC4(CC3)OCCO4)c12` was 33.3% (inactive); that for `O=C(N1CCOCC1)N1CCOCC1` was -2.7% (inactive); that for `CCOC(=O)c1c(NC(=O)/C=C/c2ccco2)sc(C)c1C` was -5.9% (inactive).
The value for `COCCCNCC(=O)Nc1sc(C)c(C)c1C(=O)OC` was 70.9% (active); that for `CCc1c(C)sc(NC(=O)c2ccc(Br)o2)c1C(=O)OC` was 1.5% (inactive); that for `COC(=O)[C@@H](NC(=O)Nc1cc(Cl)ccc1C)C(C)C` was 32.6% (inactive).
The value for `c1ccc(-n2ncc(-c3nn[nH]n3)n2)cc1` was 31.3% (inactive); that for `O=c1oc2c(CN3CCCCC3)c(O)ccc2c2c1CCCCC2` was 3.9% (inactive); that for `CCN1CCN(C(=O)CN(C)S(=O)(=O)c2ccc(OC)cc2)CC1` was -19.4% (inactive).
As to `CS(=O)(=O)N(CC(=O)N1CCN(c2cccc(Cl)c2)CC1)c1ccccc1`, the inhibition is 46.4% (inactive).
Then `COc1ccc(OC)c(S(=O)(=O)N(C)CC(=O)N2CCN(c3ccccc3)CC2)c1`, with 72.6% (active); and `N#CC(C(=O)c1ccc(S(=O)(=O)N2CCCCCC2)cc1)c1nc2ccccc2[nH]1` (configuration not stated), with 43.2% (inactive); and `Cc1cccc(NC(=O)C(C)N2C(=O)C3C4CC(C(Br)C4Br)C3C2=O)c1` (configuration not stated), with 35% (inactive).
The value for `FC(F)(F)c1ccc2nnc(-c3c(Cl)cccc3Cl)n2c1` was 30.4% (inactive); that for `COc1cccc(C(CC(=O)NCCN2CCOCC2)NS(=O)(=O)c2ccc(C)cc2)c1OC` (configuration not stated) was -12% (inactive).
